The source of these data is PubChem BioAssay.

A word on the inhibition: it is the relative decrease from the control value, in per cent.

The nature of test [1]: inhibitors of TNFa-induced NFkB p65 translocation, primary screen, imaging, HUVEC, MLSMR starter and 10KST1 sets (AID 438;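 active = inhibition above 20% together with a positive visual image hit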;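 also: compound added about 3h40 before a 20 min TNFalpha stimulation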;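 as to inhibition: signal is the nuclear over cytoplasmic p65 intensity ratio per well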). Particulars: HUVEC TNFa-induced p65 nuclear translocation; cell count: measured here: nuclei count (cytotoxicity indicator), at 2.08 µM; inhibition: at 2 µM, stronger effect = higher value, 0% TNFa-plus-vehicle, 100% no-TNFa wells.
Test [2] is described as follows: reduction of polyQ htt aggregates in cells – imaging, exon1htt(103Q)mCFP cells, high-content imaging, primary screen (AID 483;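 active = visual image review flags a hit and inhibition of aggregation exceeds 20%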;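 also: compound exposure lasted 3 days before fixation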;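 as to nuclei count: percent of the per-plate median nuclei count of sample wells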). Particulars: exon1htt(103Q)mCFP cell line, aggregate imaging, at 2 µM; inhibition of aggregation: stronger effect = higher value; nuclei count: measured here: cell count, toxicity.
The nature of test [3]: endothelial E-selectin expression blockers – imaging, HUVEC, immunofluorescence, MLSMR starter and 10KST1 sets, primary screen (AID 487;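 active = visually confirmed hit in the image check and inhibition above 20%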;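 as to inhibition: signal is fraction of cell area covered by stained E-selectin grains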;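 as to nuclei count: 100% = median nuclei count of all wells on the same plate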). Particulars: HUVEC TNFalpha-induced E-selectin immunofluorescence imaging, at 2 µM; inhibition: stronger effect = higher value; nuclei count: measured here: cell number, toxicity.
The target of test [4] is Voltage-gated potassium channel subunit beta-2 (Rattus norvegicus) (UniProt P62483). The test is described as follows: inhibitors of rat Kvbeta2 reductase activity – biochemical, NADPH fluorescence, primary screen (AID 622;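 active = fluorescence slope higher than the sample average by over 3 SD, cut at about -0.22 in these data, passing the limit was not always enough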;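 also: slope of raw intensity against log time taken from 70 to 1610 s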). Conditions: recombinant KvBeta, 4-cyanobenzaldehyde reduction, at 10 µM, stronger effect = higher value.
For test [5] the target is unchanged. The test is described as follows: enhancers of rat Kvbeta2 NADPH turnover – biochemical, NADPH fluorescence, primary screen (AID 623;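 active = NADPH fluorescence slope more negative than the mean of all samples by about 3 SD, 99.7% confidence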;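 also: fluorescence intensity change per second fitted from 20 to 320 s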). Conditions: Recombinant KvBeta, NADPH fluorescence decrease slope, 10 min; at 10 µM; stronger effect = lower value.
Test [6] addresses Alpha-2C adrenergic receptor (Homo sapiens) (UniProt P18825). The test is described as follows: compounds altering alpha2C-coupled GIRK flux – cell-based, HEK293 alpha2C/GIRK1/2, thallium flux, primary screen (AID 624).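 Also: slope of fluorescence ratio to pre-addition baseline per second over 15 to 24 s.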 Conditions: thallium flux BTC fluorescence, at 10 µM, actives lie on both sides.
The nature of test [7]: blockers of RIG-like receptor reporter activation – cell-based, Sendai virus stimulus, luciferase, 10K MLSCN set, TLR/RLR signaling modifier project, primary screen (AID 602276;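 active = inhibition at or above 50% at 10 µM; inactive = inhibition below 50%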;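 also: firefly luciferase from ISG56 promoter only with Renilla not read in this screen; 0% = Sendai virus plus DMSO and 100% = medium plus DMSO without virus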). Particulars: HEK293 RL24 IRF3 luciferase reporter, at 10 µM, stronger effect = higher value.
Test [8] in a line: TLR3 IRF3 reporter activation blockers – cell-based, poly I:C stimulus, luciferase, 10K MLSCN set, primary screen (AID 602277;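 active = inhibition of the reporter signal at or above 50%; inactive = inhibition below 50%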). Conditions: HEK293-TLR3 RL24 IRF3 luciferase reporter, at 10 µM, stronger effect = higher value. In general terms: In a reporter assay the amount or activity of a reporter protein is the signal.

The structures appear in SMILES notation. Active and inactive are the calls of the source.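 The calls were made as follows, unless noted: active = fluorescence slope after compound addition differing from the mean of all screened samples at 99.7% confidence, in either direction; inactive = the rest.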

Alpha-2C adrenergic receptor (Homo sapiens), sequence (P18825 whole entry, looked up): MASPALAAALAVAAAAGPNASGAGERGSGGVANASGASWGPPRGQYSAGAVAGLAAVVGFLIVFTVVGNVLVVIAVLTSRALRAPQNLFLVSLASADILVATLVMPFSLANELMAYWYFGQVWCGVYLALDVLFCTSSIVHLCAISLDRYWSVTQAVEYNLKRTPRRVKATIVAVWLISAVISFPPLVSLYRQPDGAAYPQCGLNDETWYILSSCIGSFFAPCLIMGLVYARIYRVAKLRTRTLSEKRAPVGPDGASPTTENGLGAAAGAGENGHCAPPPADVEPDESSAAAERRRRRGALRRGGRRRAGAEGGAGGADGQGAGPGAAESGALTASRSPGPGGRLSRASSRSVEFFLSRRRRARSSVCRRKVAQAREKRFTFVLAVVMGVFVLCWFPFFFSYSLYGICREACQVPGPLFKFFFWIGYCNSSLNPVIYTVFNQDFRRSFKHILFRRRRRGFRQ
Voltage-gated potassium channel subunit beta-2 (Rattus norvegicus), sequence (P62483 whole entry, looked up): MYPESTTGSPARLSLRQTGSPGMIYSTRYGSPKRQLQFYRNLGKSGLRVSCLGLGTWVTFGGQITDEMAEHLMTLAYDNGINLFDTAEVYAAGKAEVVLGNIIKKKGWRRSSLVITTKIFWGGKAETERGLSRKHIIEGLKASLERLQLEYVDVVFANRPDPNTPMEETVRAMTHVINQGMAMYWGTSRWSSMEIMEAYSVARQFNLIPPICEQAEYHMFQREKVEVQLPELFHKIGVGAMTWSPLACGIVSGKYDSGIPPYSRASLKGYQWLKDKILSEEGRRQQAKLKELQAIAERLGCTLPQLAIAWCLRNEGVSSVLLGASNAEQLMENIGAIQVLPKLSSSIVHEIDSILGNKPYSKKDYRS

On to `Cc1nn(-c2nc3ccccc3s2)c(C)c1Oc1ccccc1O`, for which the cell count in test [1] was found to be 591. Also, the inhibition was -9.8% (inactive) in test [1], -154% (inactive) in test [3], 2.14% (inactive) in test [7] and -97.7% (inactive) in test [8]. Further, the inhibition of aggregation in test [2] was -19.1% (inactive). Moreover, the nuclei count was 107% in test [2] and 161% in test [3]. In addition, the fluorescence slope in test [4] is -0.437 (inactive). The NADPH fluorescence slope in test [5] was -2.9e-06 (inactive). Also, the slope in test [6] is 0.00527 (inactive).

Take `CC(C)(C)c1nc(CN2CCOCC2)ccc1O`: the cell count in test [1] was 580. For the same compound, the inhibition was -17% (inactive) in test [1], -58.3% (inactive) in test [3], 10.4% (inactive) in test [7] and 29.3% (inactive) in test [8]. The inhibition of aggregation in test [2] is 21.1% (inactive). The nuclei count in test [2] was found to be 104%; in test [3], 109%. In test [4], the fluorescence slope was -0.401 (inactive). The NADPH fluorescence slope in test [5] is -4.4e-05 (inactive). Moreover, in test [6], the slope is 0.0093 (inactive).

As for `Cn1c(=O)c2c(-c3ccncc3)c3c(nc2n(C)c1=O)-c1ccccc1C3=O`, the cell count in test [1] is 637. Besides, the inhibition in test [1] was 0% (inactive); in test [3] it was -113% (inactive); in test [7], 14.2% (inactive); in test [8] it was 22.4% (inactive). Further, the inhibition of aggregation in test [2] is -3.3% (inactive). In addition, the nuclei count was found to be 98.9% in test [2] and 136% in test [3]. Further, the fluorescence slope in test [4] was -0.497 (inactive). Moreover, in test [5], the NADPH fluorescence slope is 4.5e-05 (inactive). Moreover, the slope in test [6] was 0.00591 (inactive).

On to `CCc1nnc(NC(=O)CCC(=O)Nc2ccccc2)s1`, for which the cell count in test [1] was 554. Further, the inhibition was 7.2% (inactive) in test [1], 33.2% (inactive) in test [3], 9.85% (inactive) in test [7] and 2.44% (inactive) in test [8]. Also, in test [2], the inhibition of aggregation is -10.2% (inactive). The nuclei count in test [2] is 97.2%; in test [3], 93.4%. Further, the fluorescence slope in test [4] was -0.384 (inactive). Also, in test [5], the NADPH fluorescence slope is -6.1e-05 (inactive). Further, the slope in test [6] was 0.00537 (inactive).

For `COc1ccc(C2(C(=O)Nc3c(C)n(C)n(-c4ccccc4)c3=O)CCCC2)cc1OC`, the cell count in test [1] came to 712. Moreover, the inhibition in test [1] was 1.6% (inactive); in test [3], -52.3% (inactive); in test [7] it was 13.1% (inactive); in test [8] it was 14.9% (inactive). Further, the inhibition of aggregation in test [2] is -9.8% (inactive). Also, the nuclei count in test [2] was 76.1%; in test [3], 104%. Further, the fluorescence slope in test [4] is -0.427 (inactive). The NADPH fluorescence slope in test [5] is 2.3e-05 (inactive). In test [6], the slope was 0.00772 (inactive).

For the compound `Cc1ccc(Nc2nc(Oc3ccc(=O)[nH]n3)nc(N(C)C)n2)cc1`, in test [1], the cell count is 377. For the same compound, the inhibition in test [1] is 2.8% (inactive); in test [3] it was -65.6% (inactive); in test [7], 8.86% (inactive); in test [8], 11.8% (inactive). Besides, the inhibition of aggregation in test [2] is 13.2% (inactive). In addition, the figures for the nuclei count in test [2] and in test [3] were 101% and 111%, respectively. The fluorescence slope in test [4] is -0.498 (inactive). In addition, in test [5], the NADPH fluorescence slope is -4.2e-05 (inactive). The slope in test [6] was 0.00563 (inactive).

As to `CCOc1ccc2cc(C#N)c(SCC(=O)N3CCC(C)CC3)nc2c1`, the cell count in test [1] was found to be 447. The inhibition is 0.5% (inactive) in test [1], -92.8% (inactive) in test [3], 18.2% (inactive) in test [7] and 7.14% (inactive) in test [8]. Moreover, in test [2], the inhibition of aggregation was 6% (inactive). Further, the nuclei count in test [2] is 107%; in test [3], 138%. The fluorescence slope in test [4] was -0.242 (inactive). Also, the NADPH fluorescence slope in test [5] is 2.6e-06 (inactive). For the same compound, the slope in test [6] was 0.00566 (inactive).

`CCOc1cc(NC(=O)c2ccccn2)c(OCC)cc1NC(=O)CC(C)C`: the cell count in test [1] turned out to be 609. For the same compound, the inhibition is -11.5% (inactive) in test [1], -76.1% (inactive) in test [3], -9.2% (inactive) in test [7] and -24.5% (inactive) in test [8]. Further, the inhibition of aggregation in test [2] is -0.3% (inactive). Also, the nuclei count in test [2] came to 115%; in test [3], 119%. In test [4], the fluorescence slope was -0.615 (inactive). Moreover, the NADPH fluorescence slope in test [5] was 4.7e-06 (inactive). The slope in test [6] was 0.00499 (inactive).

As to `CC(=O)c1cccc(NC(=O)CCNS(=O)(=O)c2cccc3nsnc23)c1`, the cell count in test [1] worked out at 439. Further, the inhibition in test [1] was -3.5% (inactive); in test [3], -46.7% (inactive); in test [7] it was 11.2% (inactive); in test [8], 17.2% (inactive). The inhibition of aggregation in test [2] is -17.6% (inactive). Also, the figures for the nuclei count in test [2] and in test [3] were 104% and 107%, respectively. In addition, the fluorescence slope in test [4] was -0.539 (inactive). Besides, the NADPH fluorescence slope in test [5] is -3e-05 (inactive). In addition, in test [6], the slope was 0.00543 (inactive).
